Screening data deposited in PubChem BioAssay by several laboratories.
GRK2 inh: compounds blocking aptamer binding on GRK2 – biochemical, human GRK2, bead flow cytometry, HTS, primary screen; Beta-adrenergic receptor kinase 1 (Homo sapiens), P25098; FAM-aptamer displacement from GRK2; inhibition of aptamer binding, % at 10 µM; 330,000 compounds, 0.59% hits;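 active = inhibition of aptamer binding above 40%, roughly 3 SD of noise, on plates passing a quality check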;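 also: median bead fluorescence of bound FAM aptamer so fluorescent compounds give negative values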
NadD block: inhibitors of S. aureus NadD, primary screen, biochemical, colorimetric, uHTS; purified NadD enzyme, colorimetric absorbance read-out; inhibition, % at 20 µM; 360,000 compounds, 0.78% hits; AID 602399, 2012; in the data active = inhibition above about 26%
Granule exo inh: LAMP-1 surface exposure blockers, TALL-104 cells – cell-based, flow cytometry, MLPCN library, primary screen; TALL-104 LAMP-1 surface exposure; cells stimulated with thapsigargin and PMA; inhibition, % at 10 µM; 360,000 compounds, 0.66% hits;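 active = inhibition above about 55%, limit read from the data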
PP1 inh: PP1-alpha phosphatase inhibitors, primary screen, counter-screen for PP5 inhibitor project, biochemical, fluorescence, OMFP substrate, single point. purified PP1alpha. 320,000 compounds, 0.9% hits. inhibition, % at 6.7 µM;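 active = inhibition above the mean inhibition of all tested compounds plus 3 SD, computed separately for each screening campaign, cut at about 15% in these data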
Target sequence (P62136 whole entry, looked up): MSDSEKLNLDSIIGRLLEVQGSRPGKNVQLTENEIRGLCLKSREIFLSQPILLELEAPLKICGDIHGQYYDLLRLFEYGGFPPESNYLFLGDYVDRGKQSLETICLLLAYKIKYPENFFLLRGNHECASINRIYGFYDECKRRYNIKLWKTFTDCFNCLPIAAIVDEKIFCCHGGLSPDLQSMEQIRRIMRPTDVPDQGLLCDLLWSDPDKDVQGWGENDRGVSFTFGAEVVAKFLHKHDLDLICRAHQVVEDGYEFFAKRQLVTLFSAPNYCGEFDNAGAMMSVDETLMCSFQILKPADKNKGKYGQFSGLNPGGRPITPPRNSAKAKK
Beta2AR agonist: beta2AR agonists driving receptor internalization, primary screen, cell-based, FAP fluorogen, flow cytometry | response, % (concentration not given with the values) | Am2.2-beta2AR cells | AID 504454, 2011 | Beta-2 adrenergic receptor (Homo sapiens), P07550 | 340,000 compounds, 0.43% hits;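 active = response above a set limit, near 3 SD of response in nonfluorescent compounds, cut at about 42% in these data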
GRK2 inh confirm: GRK2 aptamer-displacing inhibitors, retest, confirmation, biochemical, cherry pick 1, bead flow cytometry | shares compounds with GRK2 inh | bead-bound GRK2, FAM-aptamer displacement | aptamer displacement, % at 10 µM | 2,000 compounds, 4% hits;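 active = aptamer displacement above 40%, near three times the noise of non-fluorescent compounds, on plates passing quality checks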;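 also: negative values mostly reflect intrinsic compound fluorescence rather than true enhancement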
FAM quench CP1: counter-screen for GRK2 aptamer inhibitors: fluorescent aptamer quenchers; shares compounds with GRK2 inh; Carboxyfluorescein RNA aptamer on beads, flow cytometry quenching; hits give low values; fluorescence response (% of DMSO), % at 10 µM; 2,000 tested, under 10 active; AID 504580;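 active = compounds that quench the bead-bound fluorescent RNA probe, cutting fluorescence to under half of the solvent control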;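 also: counterscreen run without GRK2 so only probe quenching by compound is measured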
GRK2 confirm 2: GRK2 aptamer-displacing inhibitors, hit retest, confirmation, biochemical, cherry pick 2, bead flow cytometry; AID 504782, 2011; inhibition of aptamer binding, % at 10 µM; bead-bound GRK2, FAM-aptamer displacement; shares compounds with GRK2 inh; 360 tested, under 10 active;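 active = inhibition of aptamer binding above 40%, about triple the noise seen with nonglowing compounds, on plates passing quality control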;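 also: negative values mostly come from compounds that fluoresce themselves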
FAM quench SP: counter-screen for GRK2 binding hits: quenchers of fluorescent RNA aptamer | shares compounds with GRK2 inh | carboxyfluorescein RNA aptamer beads, flow cytometry quenching; hits give low values | fluorescence response vs DMSO, % at 10 µM | 360 tested, under 10 active;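 active = response vs DMSO under 50%, meaning signal dropped by over half, treated as fluorescence quencher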;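 also: labelled aptamer on streptavidin beads without GRK2 as a quench counter-screen; 100% = bead fluorescence of DMSO wells and lower means quenching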
* marks the source's active call; other numbers are inactive results. Rows were chosen to be rich in hits. Some 2.9% of all compounds tested hit in one or more screens of this group.

`NC(=O)[C@H](Cc1cc2ccccc2s1)NC(=O)[C@@H]1CC2(CC(c3cccc(NC(=O)[C@@H]4CCC(=O)N4)c3)=NO2)CN1C(=O)c1ccccc1` (some centres undefined) gave GRK2 inh 0.0, NadD block 9.1, Granule exo inh 7.8, PP1 inh 1.2 and Beta2AR agonist -3.1.
`O=C(/C=C/c1ccc(O)c(O)c1)O[C@@H]1C[C@](O)(C(=O)O)C[C@@H](O)[C@H]1O` gave GRK2 inh 16.0, NadD block 3.0, Granule exo inh -5.0, PP1 inh -1.9, Beta2AR agonist -6.5, GRK2 inh confirm -3.0 and FAM quench CP1 99.9.
`COc1ccc2c(CN3CCN(c4ccc(Cl)c(Cl)c4)CC3)cc(=O)oc2c1` gave NadD block -0.3 and Granule exo inh -1.2.
O=C(Nc1ccc2oc(-c3ccccc3)nc2c1)c1ccc2c(c1)OCCO2 was read as GRK2 inh 0.0, NadD block -1.7, Granule exo inh 0.0, PP1 inh -1.4 and Beta2AR agonist 11.0.
CC(=O)Nc1ccc(N2CCN(c3ccc(F)cc3)CC2)cc1 was read as GRK2 inh 11.0, NadD block -9.6, Granule exo inh 4.6, PP1 inh -4.0, Beta2AR agonist 1.1, GRK2 inh confirm -0.7 and FAM quench CP1 102.8.
For CNC(C)C(=O)NC(C(=O)N1CCCC1C(=O)NNc1ccccc1)C(C)C (centres undefined) the results were GRK2 inh 67.0*, NadD block -9.1, Granule exo inh 1.0, PP1 inh -2.3, Beta2AR agonist 2.1, GRK2 inh confirm 9.8 and FAM quench CP1 94.0.
For O=C(CN1C(=O)NC(Cc2ccccc2)C1=O)Nc1ccc(F)cc1 (centres undefined) the results were GRK2 inh 4.0, NadD block 0.4, Granule exo inh -8.2, PP1 inh -0.6 and Beta2AR agonist -0.2.
`O=C(c1cccc(S(=O)(=O)N2CCc3ccccc3C2)c1)N1CCN(c2ccccc2)CC1` gave GRK2 inh 0.0, NadD block 2.7, Granule exo inh -1.7, PP1 inh 0.2 and Beta2AR agonist -2.4.
`CCCNC(=O)C(Cc1ccccc1F)NC(=O)c1ccccn1` (centres undefined) gave GRK2 inh 86.0*, NadD block -5.2, Granule exo inh 35.0, PP1 inh -4.0, Beta2AR agonist 4.8, GRK2 inh confirm 1.4, FAM quench CP1 96.4, GRK2 confirm 2 2.5 and FAM quench SP 100.0.
Cc1ccc(NC(=O)C2CCN(S(=O)(=O)c3cc([N+](=O)[O-])ccc3Cl)CC2)nc1 was read as GRK2 inh 9.0, NadD block 2.7, Granule exo inh -2.4 and Beta2AR agonist -5.2.
Screening Cc1ccc(C)c(SCC(=O)OCC(=O)NCCNC(=O)COC(=O)CSc2cc(C)ccc2C)c1 returned GRK2 inh 2.0, NadD block -8.6, Granule exo inh 6.0, PP1 inh -0.4 and Beta2AR agonist 5.7.
`COc1ccc(C(=O)N/C(=C\c2cn(C)c3ccccc23)C(=O)N2CCOCC2)cc1OC` gave GRK2 inh 57.0*, NadD block 3.3, Granule exo inh 4.8, PP1 inh -1.8, Beta2AR agonist -3.4, GRK2 inh confirm -2.6 and FAM quench CP1 102.5.
Cc1cccc(C)c1-n1nnnc1C1(C)CCC(=O)N1Cc1cccc(C(F)(F)F)c1 (centres undefined) was read as NadD block -3.3 and Granule exo inh -2.5.
Screening CC(C)(C)c1nc2c(s1)CCc1onc(-c3ccc(Cl)cc3)c1-2 returned NadD block 4.4, Granule exo inh -5.0, PP1 inh 1.9 and Beta2AR agonist -7.1.
Screening NCCCC[C@H]1NC(=O)[C@H](CCC(=O)O)NC(=O)c2cc([N+](=O)[O-])cc(I)c2OCC[C@@H](C(N)=O)NC1=O returned GRK2 inh 56.0*, PP1 inh 4.7, GRK2 inh confirm 36.6 and FAM quench CP1 101.5.
`COc1ccc(CCNC(=S)Nc2ccccc2)cc1` gave GRK2 inh 1.0, NadD block 0.1, Granule exo inh -2.3, PP1 inh 2.4 and Beta2AR agonist -0.2.
Screening COc1ccc(/C=C/CN2CCN(CCc3ccccc3)C(CCO)C2)cc1 (centres undefined) returned GRK2 inh 90.0*, NadD block -5.4, Granule exo inh -3.0, PP1 inh -3.4, Beta2AR agonist -5.1, GRK2 inh confirm -9.1 and FAM quench CP1 100.4.
COc1ccc(S(=O)(=O)N2CCOCC2)cc1NC(=O)c1cc2c(s1)CCCC2 was read as GRK2 inh 0.0, NadD block 3.1, Granule exo inh 2.7, PP1 inh 0.1 and Beta2AR agonist 1.1.
CN(C)S(=O)(=O)c1cccc(COc2ncnc3c(Cl)cc(Cl)cc23)c1 was read as GRK2 inh 90.0*, NadD block -4.6, Granule exo inh -2.7, PP1 inh -1.2, Beta2AR agonist -19.0, GRK2 inh confirm 0.1 and FAM quench CP1 101.9.
Screening O=Cc1ccc(OC(=O)Cc2ccc(F)cc2)cc1 returned PP1 inh 0.6.
Screening Cc1noc(C)c1COc1ccc(C(=O)NNC(=O)c2ccccc2)cc1 returned GRK2 inh 100.0*, NadD block -4.3, Granule exo inh -0.2, PP1 inh -8.0, Beta2AR agonist -12.6, GRK2 inh confirm 0.5 and FAM quench CP1 107.2.
